Measured values taken from PubChem BioAssay AID1851 (National Center for Advancing Translational Sciences (NCATS), 2009).
Values joined by “and” are separate entries in the source; they are usually repeats but may differ in a detail not shown here. Identical values can stand only once. Among all 16,000 compounds or so, about 5,100 (32%) were called active. Roughly 25% stayed inconclusive and do not appear here. The list shows a part of the results. Values without a mark were called inactive. The call rests on the fitted dose curve; in most records, active means well fitted curve in the direction sought with a large enough effect; inconclusive means small, poorly fitted or top-dose-only effect, or effect the other way; inactive means no such curve, though single readings can be large or run the other way.

Target: Cytochrome P450 3A4 (Homo sapiens) (UniProt P08684)
Test: Cytochrome panel assay with activity outcomes
Conditions: recombinant CYP, pro-luciferin dealkylation, luminescence, p450-cyp3a4; series mostly up to 57.1 µM; activity, negative = inhibition: at the top concentration
On the % scale 0 is the no-effect control and ±100 the full control effect.

Chain of Cytochrome P450 3A4 (Homo sapiens) (P08684 whole entry, looked up): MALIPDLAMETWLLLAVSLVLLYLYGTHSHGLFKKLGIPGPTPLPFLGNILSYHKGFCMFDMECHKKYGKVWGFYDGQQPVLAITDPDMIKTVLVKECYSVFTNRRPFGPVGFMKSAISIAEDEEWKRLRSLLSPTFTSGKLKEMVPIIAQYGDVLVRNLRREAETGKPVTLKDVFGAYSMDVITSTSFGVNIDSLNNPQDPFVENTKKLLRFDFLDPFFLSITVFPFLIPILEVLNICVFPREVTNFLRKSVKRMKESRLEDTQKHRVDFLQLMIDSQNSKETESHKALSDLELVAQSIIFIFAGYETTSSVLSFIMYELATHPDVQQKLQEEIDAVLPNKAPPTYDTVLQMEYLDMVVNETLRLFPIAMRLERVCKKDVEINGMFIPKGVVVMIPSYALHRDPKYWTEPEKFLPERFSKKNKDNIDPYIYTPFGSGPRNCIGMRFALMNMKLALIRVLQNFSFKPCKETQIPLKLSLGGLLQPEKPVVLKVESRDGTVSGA

SMILES	AC50	activity, negative = inhibition
COc1ccc(C(=O)N2CCC3(CC2)CN(C(=O)NC(C)C)C3)cc1	–	-12.2%
COc1ccc(C(N)=O)cc1NC(=O)c1cccc(F)c1	–	7.69%
CCc1c(C)c(C#N)c2nc3ccccc3n2c1N1CCN(c2cc(C)ccn2)CC1	–	-1.59%
CC(C)CNC(=O)c1ccc(COc2ccc(Cl)cc2Cl)o1	20 µM (active)	–
CCOc1ccc2ccccc2c1C(=O)N[C@@H]1C(=O)N2[C@@H]1SC(C)(C)[C@@H]2C(=O)O	–	-1.29% [at 25.6 µM]
O=C(NNS(=O)(=O)c1cc(Cl)cc(Cl)c1)c1sccc1-n1cccc1	7.94 µM (active)	–
Cc1ccc(-c2nn(C)c(=O)c3ccccc23)cc1CNC(=O)Cn1nc(-c2ccccc2)c2ccccc2c1=O	–	-27.5% [at 11.4 µM]
CC(=O)OCc1c(C(F)(F)F)nn(C)c1Sc1ccccc1	–	-22.5%
O=C(/C=C/c1ccc2c(c1)OCO2)NCCSCc1cccc(Cl)c1	–	18.2% [at 2.29 µM]
O=C(Nc1ccc(Cl)cc1Cl)c1cccc(N2C(=O)C=CC2=O)c1	1.26 µM (active)	–
O=C(Nc1cccc(F)c1)N1CCCC2(CCN(C(=O)c3ccncc3)CC2)C1	6.31 µM (active)	–
COCCNC(=O)c1cn(Cc2c(F)cccc2Cl)nn1	–	3.71%
CC(C)(C)c1c2c(c(C(C)(C)C)c3c1OCN(Cc1ccccc1)C3)OCN(Cc1ccccc1)C2	–	5.7% [at 11.4 µM]
Cc1cccc(CNc2nc(-c3ccc4c(c3)OCO4)nc3ccccc23)c1	0.398 µM (active)	–
CCC1NC(=S)N(C2CCCCC2)C1=O (configuration not stated)	–	-22.3%
CC(C)c1cccc2nc3c(c([Si](C)(C)C(C)(C)C)c12)Cn1c-3cccc1=O	12.6 µM (active)	–
COc1ccc2c(c1)N(CC[C@H]1CCCCN1C)c1ccccc1S2	–	-24.2% [at 11.4 µM]
CC(C)Cn1c(N)c(C(=O)CSc2ccc3c(c2)OCCO3)c(=O)n(C)c1=O	3.98 µM (active)	–
N#Cc1cccc(NC(=O)N2CCCC3(CCN(C(=O)c4cccc(F)c4)CC3)C2)c1	15.8 µM (active)	–
O=C(OCCN1CCOCC1)C1(c2ccccc2)CCCCC1	3.16 µM (active) and 1.58 µM (active)	–
COc1ccc(-n2c(=O)c(-c3cccc(C#N)c3)nc3cnc(N4CCNCC4)nc32)cc1	–	-26.2%
CC(C)CC(=O)O/N=C1\C(=O)N(c2ccccc2)c2ccccc21	–	18.9% [at 2.29 µM]
CCCCCC1=C2CNC(C)(C(=O)OC)C=C2C(C)C1=O (configuration not stated)	12.6 µM (active)	–
Cc1ccc(Oc2nnc(-c3ccccc3)cc2C#N)cc1	–	-24.2%

SMILES	AC50	activity, negative = inhibition
CS(=O)(=O)N1CCC2(CC1)CN(c1cccc(-c3ccccc3)c1)C2	–	-29.8%
Cc1cc(N)n(-c2ccccc2)n1	inactive	–
CN(CC(=O)O)Cc1c(O)c(Cl)cc(Cl)c1Cl	–	-14.8% [at 11.4 µM]
Cc1ccc(OCCOCCn2ccnc2)c(Br)c1	0.562 µM (active)	–
C=CCN(CC=C)C(=O)C(=O)c1cc(C)n(-c2ccc([N+](=O)[O-])cc2)c1C	2.82 µM (active)	–
CC(=O)N[C@H](Cc1ccc(O)cc1)C(=O)O	–	-12.2% [at 11.4 µM]
O=C(Nc1ccccc1)N1CCCC2(CCN(C(=O)c3csnn3)CC2)C1	15.8 µM (active)	–
CCNc1ncc2nc(C)c(=O)n(C)c2n1	–	-19.3%
COc1c(N2CCN(C(=S)Nc3ccc(F)cc3)C(C)C2)c(F)cc2c(=O)c(C(=O)O)cn(C3CC3)c12 (configuration not stated)	–	4.97%
Cn1cccc1C(=O)N1CCC[C@@]2(CCN(C(c3ccccc3)c3ccccc3)C2)C1	12.6 µM (active)	–
CC#CCCCC(=O)Nc1cc(OC)nc(OC)n1	14.1 µM (active)	–
O=C(/C=C/c1cccc(Cl)c1)Nc1ccncc1	0.178 µM (active)	–
O=C1CCCCC(=O)c2ccccc2N1	–	-7.97%
CCCOC(=O)c1ccc(NC(=O)c2cn(CC)c3nc(C)ccc3c2=O)cc1	–	-9.88%
O=C(CSc1cccc2cccnc12)OCC(=O)c1ccccc1	–	10.1% [at 2.29 µM]
O=C(Cn1nnc(-c2ccccc2)n1)OCc1ccccc1	–	-7.55%
CCCCn1c(SCC(N)=O)nc2ccc(N3CCOCC3)cc2c1=O	10 µM (active)	–
CCn1c(COc2ccc(OC)cc2)nc2ccccc21	1.26 µM (active)	–
O=C(O)C(Cl)(c1ccccc1)c1ccccc1	–	-5.68% [at 11.4 µM]
Cc1ccc(CNC(=O)Cc2csc(Nc3nc(=S)[nH]c4ccccc34)n2)cc1	1 µM (active)	–
Cn1c(=O)c2c(nc(Cc3ccccc3)n2CC(=O)O)n(C)c1=O	–	-2.47% [at 11.4 µM]
O=c1c(-c2cccs2)nc2cncnc2n1Cc1ccc(F)cc1	12.6 µM (active)	–
COc1ccc(O[C@H]2C=C[C@@H](c3ccccc3)O[C@@H]2CO/N=C\[C@@H](C)[C@H](OCc2ccccc2)C(C)C)cc1	3.98 µM (active)	–
